Results taken from PubChem BioAssay (NCI).
Compounds without any hit were thinned out: in the full panel of roughly 83,000, 20% have a hit.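 Single-dose data. Exposure time 48 hours. Values below 10 considered active.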 Values without a mark were called inactive. Active and inactive are the calls of the source.

Assays:
Test in all cases: NCI-60 one-dose screen, 48 h (100 = growth as untreated, 0 = no growth, -100 = all killed)
Conditions in all cases: 10 µM unless noted
[1] = test system: NCI-H23 lung
[2] = test system: NCI-H226 lung
[3] = test system: NCI-H322M lung
[4] = test system: HOP-62 NSCLC
[5] = test system: NCI-H460 lung
[6] = test system: 786-0 renal
[7] = test system: COLO 205 colon
[8] = test system: DU-145 prostate
[9] = test system: K-562 leukemia
[10] = test system: MDA-MB-231 breast
[11] = test system: RXF 393 renal
[12] = test system: SF-268 CNS
[13] = test system: SF-295 CNS
[14] = test system: SF-539 CNS
[15] = test system: UACC-257 melanoma
[16] = test system: M14 melanoma
[17] = test system: NCI-H522 lung
[18] = test system: MALME-3M melanoma
[19] = test system: A549/ATCC NSCLC
[20] = test system: HOP-92 NSCLC

Row | Compound | growth [1] | growth [2] | growth [3] [%] | growth [4] | growth [5] | growth [6] | growth [7] | growth [8] | growth [9] | growth [10] | growth [11] | growth [12] | growth [13] | growth [14] | growth [15] | growth [16] | growth [17] | growth [18] [%] | growth [19] [%] | growth [20] [%]
1 | CCCCCCCCCCCC[n+]1ccc2ccccc2c1 | -33.4% (active) | 4.19% (active) | 17 | -33.2% (active) | -13.5% (active) | -62.8% (active) | -80.2% (active) | 8.38% (active) | -18.4% (active) | -18% (active) | -6.08% (active) | -72.7% (active) | -40.3% (active) | -47.8% (active) | -39.2% (active) | -84.2% (active) | – | – | – | –
2 | Cc1ccc(Nc2ccc(O)c3c2C(=O)c2c(O)ccc(Nc4ccc(C)cc4)c2C3=O)cc1 | 101% | 95.6% | 128 | 101% | 105% | 102% | 108% | 124% | 115% | 110% | – | 114% | 104% | 96.3% | 95% | – | 94.8% | 102 | – | –
3 | C/C=C/c1cc2c(c(=O)o1)C(=O)[C@@H](O)[C@H](C)O2 | 77.9% | 79.6% | 94.6 | 101% | 81.6% | 78.4% | 35.6% | 27.6% | -4.98% (active) | 90.1% | 52.7% | 88.4% | 96.1% | 87.7% | 86.7% | -3.06% (active) | -69% (active) | 19.7 | 97.2 | –
4 | COc1cc(NCc2ccc3nc(N)nc(N)c3c2C)cc(OC)c1OC (tested in a mixture with another compound) | 16.1% | 47.5% | 51.9 | 29.8% | 14.1% | 15.5% | 40.2% | 49.6% | 27.9% | 61.6% | 30.1% | 24.1% | 17.1% | 25.3% | 23.5% | 20.9% | 22.3% | 37.2 | 36.9 | –
5 | S=C(S)OCN1CCOCC1 | 93.8% | 97% | 98 | 108% | – | 108% | 20.7% | 86% | 77.3% | 116% | 107% | 97.9% | 95.6% | 101% | 42.6% | 77.4% | 1.59% (active) | 87.5 | 91.6 | 86.4
6 | O=C(c1ccccc1)C(O)C(Br)(CBr)c1ccccc1 (stereo unspecified) | 74.9% | 90.2% | 101 | 107% | – | 105% | 120% | 87.1% | 50.8% | 91.6% | 105% | 98.8% | 103% | 107% | 72.5% | – | -30.8% (active) | 99.9 | 88.5 | 47.2
7 | O=C1C=CC(O)=CC1=P(c1ccccc1)(c1ccccc1)c1ccccc1 | 94.6% | 88.8% | 83.3 | 99.7% | 73.6% | 87.9% | 105% | 114% | 88.8% | 81.3% | – | 100% | 107% | 86.9% | – | 100% | 81.8% | 59.5 | – | –
8 | Cc1oc2c(C)c3oc(=O)cc(C)c3cc2c1CCl | 84.9% | 75.5% | 75.9 | 92.3% | – | 84.2% | 83.8% | 72.8% | 59% | 81.7% | 83.6% | 75.9% | 87% | – | 88.9% | 93.2% | 54.7% | 95.8 | 88.5 | 58.5
